This is a sample that favours compounds with a hit; in the whole collection about 3.1% have one here.
EWS-Fli block: inhibitors of EWS/Fli oncoprotein transcriptional activity; AID 651661; A673 NR0B1-luciferase reporter, viability-normalised; 350,000 compounds, 0.67% hits; inhibition, % at 12.6 µM;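 active = mean inhibition of at least 50% after viability correction, with every replicate also passing that limit; inconclusive = mean reaches 50% but only one of two replicates passes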;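 note: firefly luciferase signal divided by Alamar Blue viability fluorescence both relative to DMSO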
Statin myotox sup: suppression of simvastatin myotoxicity | C2C12 myotubes + simvastatin, ATP luminescence, 48 h; scaled: DMSO 0, geranylgeraniol control 100 | rescue of ATP level, % at 7.49 µM | 330,000 compounds, 0.78% hits;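 active = mean ATP rescue above about 67%, or every replicate alone reaching that limit, limit read from the data, passing the limit was not always enough; inconclusive = no clear call, values can overlap the other calls; inactive = mean under the limit and some replicate under it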;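 note: myotubes were challenged with 10 µM simvastatin during compound exposure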
GSIS activator: GLuc luminescence reporter in INS-1E cells, primary screen for activators of glucose-dependent secretion of insulin | activation, % at 16.6 µM | AID 743287 | INS-1E GLuc reporter insulin secretion, 2-3 h | 370,000 compounds, 0.61% hits;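 active = lowest replicate activation of at least 40%, so every replicate reaches that level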;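 note: 0% = median of neutral control wells and 100% = median of IBMX positive control wells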
HIV Env fusion: HIV envelope-mediated fusion inhibition; HeLa-JRFL Env/CEM21 cell fusion, luciferase; inhibition, % at 12.3 µM; 360,000 compounds, 1.1% hits; AID 651610;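 active = mean replicate inhibition score of at least 50 and every replicate individually at or above 50; inconclusive = only one of the two criteria met; inactive = mean below 50 and not all replicates reaching 50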;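 note: 0% = plate neutral controls and 100% = maraviroc near 300 nM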
miR122 inh: blocks miR-122 activity in Huh7 sensor cells; Huh7 miR-122 Renilla luciferase sensor, 48 h; neutral wells = 0, positive control = 100; activation (reporter increase), % at 12.5 µM; 340,000 compounds, 0.3% hits; AID 602342;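 active = mean replicate activation score at least 90 and every replicate individually at or above 90; inconclusive = only one of the two criteria met; inactive = neither criterion met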;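 note: higher luciferase means less miR-122 activity so hits act as miR-122 inhibitors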
PAX8 reporter: lowers PAX8-driven luciferase in RMG-I cells | AID 652154 | 360,000 compounds, 1.2% hits | RMG-I TPO-luciferase reporter, SteadyGlo, 24 h | inhibition, % at 12.6 µM;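 active = mean replicate inhibition at least 60% with every replicate also reaching 60%; inconclusive = only one of the two criteria is met; inactive = mean below 60% and not all replicates reaching 60%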;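 note: luciferase light reporting Pax8 driven TPO promoter activity; plate controls were median of neutral control wells for no effect and mitoxantrone controls for full effect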
Active calls of the source: *; ? = inconclusive; . = not tested or not shown; [ ] = remark or other dose.

SMILES | EWS-Fli block | Statin myotox sup | GSIS activator | HIV Env fusion | miR122 inh | PAX8 reporter
O=C(Nc1cccc(C2=NCCN2)c1)Nc1cccc(C2=NCCN2)c1 | -10 | -110 | . | 12 | 14 | 99*
Cc1ccc(S(=O)(=O)Nc2ccc3c(c2)C(=O)N([C@@H](C)CO)C[C@H](C)[C@@H](CN(C)C(=O)Nc2ccc(C(F)(F)F)cc2)OCCCC[C@H](C)O3)cc1 | 12 | . | 23 | 69*[16.7 µM] | 5[16.7 µM] | 79*
Cc1c(NC(=S)NC(=O)c2sc3ccccc3c2Cl)cccc1C(=O)O | -48 | . | 63* | -76 | . | -88
CN1C(=O)C2(c3ccccc31)N(C)CC(c1ccccc1)C21SC(=S)N(Cc2ccco2)C1=O (configuration not stated) | . | 4 | -22 | 80* | -19 | .
CN1C(=O)c2cc(NC(=O)Nc3ccc(Cl)cc3)ccc2OC[C@@H]2O[C@@H](CC(=O)O)CC[C@H]21 | -2 | -7 | -2 | 21[16.7 µM] | 14[16.7 µM] | -7
C[C@@H]1CN([C@@H](C)CO)C(=O)c2cc(NS(=O)(=O)c3ccc(F)cc3)ccc2O[C@@H](C)CCCCO[C@H]1CN(C)Cc1ccncc1 | -9 | . | -8 | -4[16.7 µM] | -4[16.7 µM] | 11
NS(=O)(=O)c1ccc(N=Nc2ccc(O)c3ncccc23)cc1 | 24 | . | 0 | 61* | . | 60
COc1cccc(S(=O)(=O)N(C)C[C@H]2Oc3cc(C#CCN(C)C)ccc3S(=O)(=O)N([C@H](C)CO)C[C@@H]2C)c1 | 28 | -63 | -17 | 0[16.7 µM] | 6[16.7 µM] | .
CC(C)Oc1ccc(C(=O)CCN2CCCCC2)cc1 | . | -6 | . | -8 | -4 | .
COc1ccccc1C(OC(=O)c1cccs1)C(=O)NCC1CCCO1 (configuration not stated) | . | -3 | 57* | -35 | -2 | .
CN1C(=O)c2cc(NC(=O)c3cscn3)ccc2OC[C@H]2O[C@H](CC(=O)NCc3ccc(Cl)c(Cl)c3)CC[C@H]21 | 9 | 78* | -19 | 68*[16.7 µM] | -28[16.7 µM] | 10
Cc1cc(N2CCN(c3nc4ccccc4s3)CC2)n2ncnc2n1 | . | . | . | 87* | -19 | .
COC(=O)c1ccc(NC(=O)C2C3C=CC(O3)C2C(=O)O)cc1 (configuration not stated) | . | 90* | 6 | . | 6 | .
CCCNC(=O)Nc1ccc2c(c1)C(=O)N(C)C[C@H](OC)[C@H](C)CN(Cc1ccccc1)[C@@H](C)CO2 | -8 | 2 | -13 | . | 12[16.7 µM] | .
Cc1ccc(S(=O)(=O)N2CC[C@@H]3[C@H](CO)Nc4ccc(-c5ccc(C#N)cc5)cc4[C@@H]32)cc1 | -4 | -2 | -31 | . | -4[16.7 µM] | 18
O=C(C1CCCC1)N1CC(=O)N2[C@H](CO)[C@@H](c3ccc(-c4cccnc4)cc3)[C@H]2C1 | 3 | . | 4 | . | . | .
COc1cccc(NC(=O)CN(C)C(=O)c2cccc(S(=O)(=O)N3CCN(c4ccc(F)cc4)CC3)c2)c1 | 28 | 7 | -36 | 39 | 1 | 43
CCc1ccc(OC)c(S(=O)(=O)Nc2ccccc2C)c1 | -8 | -2 | 2 | . | 115* | .
CNC(=O)C[C@@H]1CC[C@@H]2[C@@H](COc3ccc(NC(=O)C(C)C)cc3C(=O)N2C)O1 | -11 | -24 | -2 | -9[16.7 µM] | 23[16.7 µM] | -28
O=C(NCC[C@@H]1CC[C@H](NC(=O)c2cnccn2)[C@H](CO)O1)Nc1ccc(Cl)cc1 | -7 | 4 | -21 | 4[16.7 µM] | . | -1
CC(=O)Nc1ccc(NC(=O)c2ccc(NS(=O)(=O)c3cc(C(C)(C)C)cc(C)c3C)cc2)cc1 | 9 | . | -3 | . | . | 68*
O=C(CC(C(=O)N1CCc2ccccc21)n1ccnc1)NCc1cccnc1 (configuration not stated) | . | 20 | 8 | -42 | 1 | .
COCC(=O)Nc1cccc2ccccc12 | . | . | . | -21 | 4 | 15
CCOC(=O)c1c(C)[nH]c(C(=O)COC(=O)c2cnccn2)c1C | 0 | -2 | 70* | 33 | 1 | -10
COc1ccc(-c2nnn(Cc3nc(N)nc(N4CCOCC4)n3)n2)cc1OC | . | 1 | 96* | . | 1 | .
SMILES | EWS-Fli block | Statin myotox sup | GSIS activator | HIV Env fusion | miR122 inh | PAX8 reporter
O=C(Nc1ccc(CN2CCOCC2)cc1)c1ccc(Cl)cc1 | -118 | 1 | 7 | -33 | . | -53
CN(C)C(=O)C[C@@H]1CC[C@@H](NC(=O)C2CCOCC2)[C@@H](CO)O1 | -1 | -16 | 8 | -1[16.7 µM] | . | 4
Cc1ccnc2c1ccc1cccnc12 | 38 | -80 | 12 | -199 | 16 | 80*
C[C@H](CO)N1C[C@H](C)[C@H](CN(C)S(=O)(=O)c2ccccc2)OCCCC[C@H](C)Oc2ccc(NC(=O)Nc3ccc(C(F)(F)F)cc3)cc2C1=O | 4 | . | 12 | 9[16.7 µM] | -10[16.7 µM] | 74*
Cc1ccc(S(=O)(=O)Nc2cccc3c2O[C@H](CN(C)Cc2ccc(C(=O)O)cc2)[C@@H](C)CN([C@@H](C)CO)C3=O)cc1 | -11 | 0 | 12 | 3[16.7 µM] | 3[16.7 µM] | .
CCNC(=O)C[C@H]1CC[C@@H]2[C@H](COc3ccc(NC(=O)Nc4ccc(C)cc4)cc3C(=O)N2C)O1 | -34 | -2 | -5 | 4[16.7 µM] | 1[16.7 µM] | -16
CCCCn1c(SCc2cccnc2)nc2c1c(=O)n(C)c(=O)n2C | . | 2 | 9 | 31 | 2 | .
O=C(C[C@@H]1C=C[C@H](NC(=O)c2cnccn2)[C@@H](CO)O1)NCc1ccccc1F | 8 | -9 | 10 | 5[16.7 µM] | . | 1
O=C(CCCc1nc(-c2ccccc2Cl)no1)NC1CCCC1 | . | 3 | -7 | 66* | -2 | 21
CCN(CC)C(=O)[C@H]1C[C@H](CC(=O)NCc2cccc(C(F)(F)F)c2)C(=O)N2CCc3c([nH]c4ccc(Cl)cc34)[C@]12C | 22 | -13 | -8 | -17 | -13 | 76*
C=CCn1c(-c2csc(-c3ccc(Cl)cc3)n2)n[nH]c1=S | . | . | . | . | -3 | .
COc1ccc(S(=O)(=O)Nc2ccc3c(c2)C(=O)N([C@@H](C)CO)C[C@H](C)[C@H](CN(C)Cc2ccc(C(F)(F)F)cc2)OCCCC[C@H](C)O3)cc1 | 18 | . | -13 | 0[16.7 µM] | -7[16.7 µM] | 108*
COc1ccc2oc(=O)c(-c3nnc(NCc4ccco4)s3)cc2c1 | . | 103* | . | -252 | -3 | -111
CCOc1ccc(NC(=O)CN(c2ccc(OC)cc2)S(C)(=O)=O)cc1 | . | 111* | . | . | -6 | .
CCCNC(=O)N(C)C[C@H]1Oc2ncc(-c3cccc(C#N)c3)cc2C(=O)N([C@H](C)CO)C[C@@H]1C | -5 | 3 | 4 | -9[16.7 µM] | . | -7
Cc1[nH]nc2c1C1(C(=O)N(Cc3ccc(Cl)cc3)c3ccccc31)C(C#N)=C(N)O2 (configuration not stated) | . | 105* | . | 85* | -1 | .
